# Hits are enriched below; roughly 7.5% of the tested compounds scored in any of these assays.
# FLuc modulator: inhibits or activates purified firefly luciferase, miR-21 counter-screen. P08659. purified FLuc, Km substrates, luminescence inhibition. Potency, µM (doses to about 57.5 µM), without a hit: at the highest dose activity change, negative = inhibition, hits mostly inhibitors. actives 6.9% (n = 360,000);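 also: plate controls were vehicle for no effect and reference inhibitor for full effect; nearly all actives have a fitted effect of over 55% in size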
# Target sequence (P08659 whole entry, looked up): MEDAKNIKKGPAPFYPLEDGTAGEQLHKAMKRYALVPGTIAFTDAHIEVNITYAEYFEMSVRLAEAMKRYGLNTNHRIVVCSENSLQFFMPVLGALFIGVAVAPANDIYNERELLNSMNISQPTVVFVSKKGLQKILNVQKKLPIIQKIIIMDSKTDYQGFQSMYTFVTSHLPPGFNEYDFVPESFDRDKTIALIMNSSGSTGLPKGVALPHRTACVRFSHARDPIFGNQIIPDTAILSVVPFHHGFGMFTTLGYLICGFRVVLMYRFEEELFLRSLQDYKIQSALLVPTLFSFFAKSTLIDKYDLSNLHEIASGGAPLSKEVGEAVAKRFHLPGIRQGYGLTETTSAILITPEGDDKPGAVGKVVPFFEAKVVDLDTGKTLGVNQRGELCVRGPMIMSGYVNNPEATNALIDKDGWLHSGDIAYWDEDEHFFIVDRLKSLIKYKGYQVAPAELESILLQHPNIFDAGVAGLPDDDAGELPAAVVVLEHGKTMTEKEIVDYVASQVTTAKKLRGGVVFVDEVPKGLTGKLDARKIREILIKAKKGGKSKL
#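 Purified P. pyralis luciferase (10nM final) with 10uM D-luciferin and 10uM ATP (Km levels) in 50mM Tris acetate pH 7.5, 10mM Mg acetate, 0.01% Tween-20, 0.05% BSA; qHTS 6-point titration, ~60 µM downward; luminescence read.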
# NPC1 prom act: activators of NPC1 promoter | Huh7 NPC1 promoter luciferase reporter, 24 h | Potency, µM (highest dose often 9.22 µM), inactives show at the top dose activation, most hits filed as activators | actives 2.4% (n = 320,000); also: % of control where 0% means no effect; nearly all actives have a fitted effect of over 60% in size
#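 NPC1 promoter–luciferase Huh7 cells; 24 h compound; luminescence.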
# SMN2 splice enh: enhancers of SMN2 splice variant expression; Potency, µM (highest dose often 46.1 µM), for inactives: at the top dose activity change, positive = activation, hits mostly activators; AID 1458; HEK293 SMN2-luciferase splicing reporter, luminescence, 30-36 h; actives 2.8% (n = 210,000); also: % of control where 0% means no effect; nearly all actives have a fitted effect of over 55% in size
#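 HEK293 cells carry an SMN2 minigene-luciferase reporter in which exon 7 inclusion puts luciferase in frame. Cells were seeded at 2000 cells/well, attached for 10-12 hours, then exposed to compounds for 30-36 hours at 37C before ONE-Glo luminescence.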
# Rab9 promoter act: Rab9 promoter activation; AID 485297; Huh7 Rab9 promoter-luciferase reporter, luminescence, 24 h; actives 2.8% (n = 320,000); Potency, µM (series often up to 9.22 µM), without a hit: top-dose activation, negative = inhibition, usual class: activators; also: % of control where 0% means no effect; nearly all actives have a fitted effect of over 60% in size
#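 Cell-based reporter: Huh7 stable for Rab9 promoter-driven luciferase, plated in reduced-serum medium with 10% FBS at 1500 cells/well, compound-treated 24 h at 37 °C, luminescence read after 10 min reagent.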
# Luc counter: Kinase-Glo luciferase inhibition (counter-screen); Q27757; Kinase-Glo luciferase, ATP luminescence, 8 min; Potency, µM (titrated, usually from 38.3 µM), for the others: at the highest dose activity change, negative = inhibition, most hits filed as inhibitors; actives 0.28% (n = 200,000); also: % is scaled to controls: 0 for no effect and ±100 for the full control effect; nearly all actives have a fitted effect of over 60% in size
#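 Recombinant Kinase-Glo luciferase, 10 uM ATP (linear range), luciferin; imidazole pH 7.2 / KCl / MgCl2 / Tween / BSA buffer; 8 min RT; luminescence.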
# ELG1 genotoxic: genotoxicity induction in ELG1-luciferase HEK293T cells; HEK293T ELG1-luciferase reporter, luminescence, 16 h; Potency, µM (highest dose often 46 µM), for the others: top-dose activity change, positive = activation, actives largely listed as activators; actives 1.3% (n = 330,000); AID 504466; also: % of control where 0% means no effect; nearly all actives have a fitted effect of over 60% in size
#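 Genotoxicity was scored as increased ELG1-luciferase reporter signal, measured by ONE-Glo luminescence (30 min, room temperature). Compound or vehicle exposure of the HEK293T reporter cells lasted 16 hr at 37°C.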
# * hit, by the source's call; ? = inconclusive; . = not tested or not shown; [ ] = remark or other dose. Calls follow the shape of the dose curve; as a rule, active = well fitted curve in the direction sought with a large enough effect; inconclusive = small, poorly fitted or top-dose-only effect, or another doubt; inactive = no such curve, though single readings can be large; an effect the other way counts as inactive or inconclusive. Potency is read from the fitted curve at half-maximal effect.
SMILES,FLuc modulator,NPC1 prom act,SMN2 splice enh,Rab9 promoter act,Luc counter,ELG1 genotoxic
Cc1nc(NC(=O)C2CC2)sc1C(=O)Nc1ccccc1,-15%,1%,.,4%,.,3%
O=C(Nc1ccccc1)N1CCCc2ccccc21,-14%,0%,14%,-1%,-1%,5%
O=C(Nc1ccccc1C(F)(F)F)c1cc2ccccn2n1,1.9µM*,.,.,.,.,.
O=C(NCCc1ccccc1)c1ccc(CSc2nc3ccncc3n2Cc2ccccc2)cc1,-12%,.,15%,.,.,.
COc1ccc(-c2csc(NC(=O)c3cccc(N4C(=O)CCC4=O)c3)n2)cc1OC,15µM*,-2%,.,-5%,.,0%
O=C(O)[C@@H]1Cc2c([nH]c3ccccc23)[C@@H](CCCCO)N1,.,.,-10%[9.22 µM],.,-1%[7.66 µM],.
COc1ccc(O)c(C(=O)CC(=O)c2ccc(F)cc2)c1,12µM*,0.56µM*,2.2µM*,0.71µM*,-2%,?
CC(C)(CC(=O)OCC(=O)Nc1ccc(F)c(Cl)c1)CC1=NS(=O)(=O)c2ccccc2N1,-14%,.,.,.,.,.
C[C@H](C(=O)c1ccccc1)C(c1ccccc1)N1CCOCC1 (stereo partly specified),.,.,-8%[9.22 µM],.,1%[7.66 µM],.
COCC1CCCN(C(=O)c2ccc3nc(Cc4cccc(Cl)c4)oc3c2)C1 (stereo unspecified),13µM*,3.2µM*,.,2.2µM*,.,?
O=C(Nc1cc(-c2nc3cc(Cl)ccc3o2)ccc1Cl)c1cccs1,3%,.,21%,.,.,.
Cc1ccc(S(=O)(=O)Nc2cc(=O)[nH]c(SCC(=O)Nc3cccc(C)c3)n2)cc1,19µM*,0%,.,-1%,.,-7%
COC(=O)[C@@]1(Cc2ccccc2-c2ccco2)C=C[C@H](C)[C@@H](c2ccccc2)N1C(=O)C(F)(F)F,.,.,0%,.,-3%,.
COCc1cc(=O)n2[nH]c(-c3ccccc3)cc2n1,19µM*,16%,11%,22%,-6%,?
Cc1cc(=O)n(CCc2ccccc2)c(O)c1C#N,13µM*,20%,1%,?,-1%,3%
CCc1ccc2oc(-c3cccc(NC(=O)c4ccc(N5CCC(C)CC5)c([N+](=O)[O-])c4)c3)nc2c1,5%,.,7%,.,.,.
O=C(CCn1c(=O)c2cccn2c2cccnc21)NCc1ccccc1Br,-1%,.,.,.,.,.
O=c1c(S(=O)(=O)c2ccccc2)cn(Cc2ccccc2)c2cc(N3CCOCC3)c(F)cc12,-8%,.,.,.,.,.
Cc1ccc(/C(N)=N/OC(=O)c2cccc(F)c2)cc1,3µM*,14%,.,16%,.,?
CCOC(=O)/C(C(C)=O)=C1/OC(=O)c2ccccc21,-1%,1%,6%,-2%,-1%,-5%
CCOC(=O)c1ccccc1NC(=O)/C=C/C(=O)O,12%,-4%,2%[1.84 µM],-1%,-1%,-1%
COC(=O)c1ccc2nc(-c3ccc(S(C)(=O)=O)cc3)cn2c1,24µM*,?,4%,?,-15%,9%
O=C1NCCC/C1=N/Nc1ccc(F)cc1,-5%,-1%,8%,-1%,-9%,?
CCN(CC)C(=O)c1cc(-c2ccc(Br)cc2)on1,9.5µM*,2µM*,?,3.2µM*,0%,?
O=C(Nc1nc(-c2ccc(Cl)s2)cs1)c1cccs1,11µM*,?,5%,27%,1%,7%
SMILES,FLuc modulator,NPC1 prom act,SMN2 splice enh,Rab9 promoter act,Luc counter,ELG1 genotoxic
CN(C(=O)CN1C(=O)/C(=C/c2ccc(F)cc2)SC1=S)C1CCS(=O)(=O)C1 (stereo unspecified),?,-2%,.,-4%,.,0%[9.26 µM]
COc1cc(OC)cc(C(=O)NCCOc2ccccc2)c1,?,1.6µM*,26%,1µM*,-1%,12µM*
O=C(NCCc1cccnc1)c1cc(COc2ccc(F)cc2Cl)on1,19µM*,8%,.,6%,.,0%
O=C(OCC(=O)N1CCC(Cc2ccccc2)CC1)c1cc(Br)ccc1O,.,.,.,.,.,-5%
COc1cccc(-c2nnc(SCc3cccnc3)o2)c1,24µM*,?,12%,4µM*,-10%,13%
O=C(N=Nc1c(O)[nH]c2ccccc12)c1cccc(S(=O)(=O)Nc2ccccc2Cl)c1,21µM*,1%,1%,-2%,-4%,-3%
CC(C)=CC(=O)Nc1ccc(Cl)cc1,11µM*,1.6µM*,14µM*,1.4µM*,-7%,?
COc1ccc(NC(=O)c2noc3c2CCCCC3)cc1,12µM*,1.4µM*,7.9µM*,?,-5%,?
Cc1cc(C)c(NC(=O)Cc2csc(C)n2)c(Cl)c1,-7%,.,0%,.,.,.
COc1cc(C(=O)NCC(c2ccco2)S(=O)(=O)c2cccs2)cc(OC)c1OC (stereo unspecified),2%,.,.,.,.,.
COc1cc(OC)c(NC(=O)Cn2cnc3sc(C)c(S(=O)(=O)N4CCN(C)CC4)c3c2=O)cc1Cl,-1%,.,-4%,.,.,.
Clc1ccc2nc3c4ccccc4cnn3c2c1,1.9µM*,10%,2.8µM*,-3%[1.84 µM],?,8.2µM*
COc1ccc(C(=O)c2sc(Nc3ccccc3F)nc2N)cc1,11µM*,2.8µM*,.,2.2µM*,.,?
CC(C)NC(=O)N1CCC2(CC1)CCN(C(=O)c1cccc(F)c1)CC2,.,.,7%,.,-5%,.
COC(=O)c1ccccc1N(C)S(=O)(=O)c1cc2c3c(c1)CC(=O)N3CCC2,-3%,.,.,.,.,.
Cc1ccc(NC(=O)COC(=O)C2CC2)cc1Cl,15µM*,-2%,.,1%,.,3%
Cc1cc(C(=O)OCC(=O)N2CCC(c3ccccc3)=N2)ccc1[N+](=O)[O-],13%,-2%,.,1%,.,3%
Cc1cc(C(=O)CN2CC(C)OC(C)C2)c(C)n1-c1ccccc1 (stereo unspecified),?,?,?,?,-2%,21µM*
CC(C)CCNC(=O)c1ccc(Cl)c(NC(=O)Cc2ccccc2)c1,-11%,-1%,9%,-2%,7%,-1%
N=c1oc2cc(O)ccc2cc1C(=O)Nc1ccccn1,?,1%,-7%,2%,-3%,4%
O=C(Nc1nnc(SCC(=O)N2CCCc3ccccc32)s1)c1ccc2ccccc2c1,1.2µM*,?,11µM*,2.8µM*,0%,?
Nc1c(C(=O)c2ccccc2)sc2nsc(SCCN3CCCC3)c12,24µM*,-4%,.,23%,.,8%
COc1ccc(C(=O)NCC(=O)OCC(=O)Nc2cccc(S(=O)(=O)N3CCCC3)c2)cc1,12µM*,-3%,.,-9%,.,-1%
O=C(Nc1cccc(C(=O)N2CCN(c3ccc(F)cc3)CC2)c1)c1nsc2ccccc12,0.85µM*,.,.,.,.,.
COc1cccc(OC)c1C(=O)Nc1nc(-c2ccccc2)cs1,1%,-8%,.,-5%,.,-2%
Clc1ccc(C2=NNC(=NCC3CCCO3)SC2)cc1 (stereo unspecified),12µM*,3.2µM*,11µM*,?,5%,20%
O=C(Nc1ccccc1)N1CC=C(c2ccccc2)CC1,4.8µM*,2.2µM*,13µM*,1.6µM*,1%,2.6µM*

# Compound activity: PubChem, National Center for Advancing Translational Sciences (NCATS)
